aSyn UTR inh = MLPCN primary screen, SNCA 5' untranslated region; alpha-synuclein 5'UTR reporter, inhibitor activity; inhibition, % (tested at 7.5 µM); 0.82% of 300,000 active; AID 1813, 2009; in the data active means inhibition above about 60%; inconclusive means no clear call, values can overlap the other calls;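 further: H4 neuroglioblastoma cells stably carrying SNCA 5'UTR luciferase fusion; 0% = DMSO wells and 100% = positive control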
KLF5 inhibitor = KLF5 expression inhibitors, primary screen, DLD-1 cells, luminescence. AID 1700, 2009. inhibition, % at 5 µM. 0.23% of 290,000 active. DLD-1 KLF5 promoter-luciferase reporter;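 active means inhibition above a per-plate limit of that plate's mean compound inhibition plus 3 SD, cut at about 60% in these data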;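 further: 0% = DMSO wells and 100% = LY294002 at 200 µM; higher means less KLF5 promoter-driven luciferase light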
CSC inhib = cancer stem cell viability inhibitors, primary screen, luminescence. cancer stem cell-like cells viability. inhibition, % at 7.5 µM. 1.1% of 300,000 active. AID 2717, 2010; in the data active means inhibition above about 75%; inconclusive means no clear call, values can overlap the other calls; tested in HMLE shEcad cells
SKKanGAS inh = S. pyogenes SKKanGAS growth inhibitors in kanamycin, primary screen, streptokinase expression inhibitor project, SKKanGAS strain, BacTiter-Glo luminescence; 6 h; inhibition, % at 7.5 µM; 1.3% of 300,000 active;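 active means mean replicate score, as percent of positive control median, at least 50; inconclusive means mean below 50 but one replicate at or above 50; inactive means mean and every replicate below 50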;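 further: strain carries kanamycin resistance gene driven by streptokinase promoter and grows in 40 µg/ml kanamycin; loss of luminescence reflects streptokinase promoter inhibition or plain growth inhibition; 0% = median of DMSO wells and 100% = positive control at its reference dose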
IEC-6 cytotox = cytotoxicity in IEC-6 intestinal epithelial cells, primary screen, cytotoxicity control for KLF5 inhibitor project, cell-based, luminescence; IEC-6 cytotoxicity, luminescence viability; inhibition, % at 5 µM; 0.78% of 290,000 active; AID 1825, 2009; in the data active means inhibition above about 22%;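 further: 0% = plate median of test compound wells and 100% = cytotoxic reference compound wells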
An asterisk follows results filed as active; ? = inconclusive; · = no result given. A selection: hits, their analogues and other compounds. The true share with any hit is near 3%.

SMILES | aSyn UTR inh | KLF5 inhibitor | CSC inhib | SKKanGAS inh | IEC-6 cytotox
COc1cc(OC)cc(C(=O)Nc2nc(-c3ccccc3)c(-c3ccccc3)o2)c1 | 44.2 | 13.2 | 23.6 | 90.5* | -2.1
CC(C)CN(C(=O)COC(=O)CSc1ccccc1)c1c(N)n(Cc2ccccc2)c(=O)[nH]c1=O | 10.0 | · | -5.9 | 0.9 | ·
COc1cccc(-c2sc3ccc(OC)cc3c2-c2ccc(O)cc2)c1 | · | · | 129.4* | · | ·
Clc1ccc(Nc2ncnc3c2cnn3-c2ccccc2)cc1 | -119.0 | -15.8 | 32.0 | 81.0* | -2.9
Clc1ccccc1Cn1c(/C=C/c2ccco2)nc2ccccc21 | -30.8 | -10.1 | 112.3* | 0.9 | -2.8
CCC1=C2CC[C@H]3C(=O)N(CC(=O)OC)C(=O)[C@H]3[C@H]2[C@@]2(C)C(=NCC(=O)OC)OC(=O)N2C1=O | 18.6 | · | -10.6 | -3.8 | ·
O=C1/C(=C\c2ccc(O)c(O)c2)SC(=S)N1Cc1ccccc1 | 11.7 | 4.1 | 104.5* | -1.7 | 1.5
CCOC(=O)c1sc(N2C(=O)C(O)=C(C(=O)c3ccc(C)o3)C2c2cccc([N+](=O)[O-])c2)nc1C (centres undefined) | 5.5 | -9.1 | 43.2 | 61.3* | -3.4
Cc1ccc(NS(=O)(=O)c2c(C)[nH]c(C)c2C(=O)N2CCCCC2)c(Br)c1 | 9.0 | -0.2 | -5.7 | 2.5 | -0.9
CCOCCCNC(=S)N1CCN(c2nc(-c3ccccc3)cs2)CC1 | -7.2 | -54.3 | 0.7 | -3.5 | -3.1
O=C(CSc1n[nH]c(=O)n1Cc1ccccc1)Nc1ccc(F)c(F)c1F | 9.3 | 2.6 | -8.4 | -4.8 | -5.5
Cc1cc2c(cc1S(=O)(=O)Nc1cccc(C)c1C)n(C)c(=O)c(=O)n2C | 15.3 | 5.6 | · | -6.7 | 2.0
COc1ccccc1-c1noc(-c2ccncc2)n1 | -73.9 | -73.8 | -0.8 | -4.8 | 1.5
COc1cccc(-c2nnc(Nc3nc4c(F)cccc4s3)o2)c1 | -145.4 | -74.1 | 52.9 | 67.6* | -2.6
CC(c1ccccn1)N(Cc1ccco1)C(=S)Nc1cccc(F)c1 (centres undefined) | -0.6 | -33.0 | 3.3 | -4.2 | -2.0
Cc1cccc(NC(=O)c2nc[nH]c2C(=O)N[C@@H](CC(C)C)C(=O)OC(C)(C)C)c1 | 5.4 | · | · | 99.6* | ·
CCSc1nnc(NC(=O)[C@@H](NC(=O)c2cc(OC)cc(OC)c2)C(C)C)s1 | -12.7 | -14.8 | 4.3 | 0.4 | -16.0
CCOC(=O)c1c(C)[nH]c(C(=O)N2CCN(c3ccc(OC)cc3)CC2)c1C | -13.2 | -11.6 | -0.6 | 6.6 | 4.7
Cc1cccc(Nc2nc(N)nc(-c3oc4ccccc4c3C)n2)c1 | -23.1 | -63.3 | 62.3 | 35.4 | 11.5
C#CCOCCOCCOCCNc1nc(N2CCN(C(=O)CCCCCCCCCCNC(=O)[C@H]([C@@H](C)CC)n3cc(CCCCN=C(N)N)nn3)CC2)nc(N2CCN(C(=O)CCCCCCCCCCNC(=O)[C@H](CCCCN)n3cc(C[C@@H](C)CC)nn3)CC2)n1 | · | · | 102.4* | · | ·
COC(=O)c1ccccc1NC(=O)Cn1c(-c2nonc2N)nc2ccccc21 | 36.3 | -29.4 | · | 3.7 | 34.7*
CCCOc1ccc(/C=N/Nc2cccc([N+](=O)[O-])c2)c(O)c1 | -164.3 | -38.5 | 112.9* | -0.7 | -6.0
CCOc1ccc(-c2cc(CCCC(=O)Nc3cccc(OC)c3)no2)cc1 | 67.5* | 2.4 | 56.5 | 2.5 | 3.9
CC(C)c1ccc(NC(=O)c2ccc(NC3=NC4CS(=O)(=O)CC4S3)cc2)cc1 (centres undefined) | 14.3 | -16.3 | · | -6.7 | -6.4
O=C(NCc1cccs1)C1CCN(c2ccc(S(=O)(=O)N3CCOCC3)cc2Cl)CC1 | 23.6 | 74.3* | 59.4 | 5.1 | 76.1*
SMILES | aSyn UTR inh | KLF5 inhibitor | CSC inhib | SKKanGAS inh | IEC-6 cytotox
COc1ccc(-c2nc(-c3cccs3)c(-c3cccs3)[nH]2)cc1OC | -25.3 | -12.3 | -25.0 | 67.6* | 2.1
O=C(CCCOc1ccccc1)N1CCN(c2ccccc2)CC1 | -51.3 | -75.3 | -16.3 | -1.8 | 8.4
Cc1cccc(NC(=O)C(C)Sc2nc3nc(C)cc(C)n3n2)c1 (centres undefined) | · | · | -13.8 | · | ·
CCc1sc(N(C(=O)Cc2ccccc2)c2cccc(F)c2)nc1-c1ccc(C)cc1 | 0.0 | 2.3 | -2.5 | 59.4* | -7.7
O=C(CN1CCN(c2nc(-c3ccccc3)cs2)CC1)NNC(=O)c1ccc(Br)cc1 | -0.8 | -15.6 | 3.2 | 9.5 | -1.1
CSc1ncccc1C(=O)N(C)CC(=O)Nc1cccc(F)c1 | -6.4 | -32.4 | -2.4 | -4.1 | -3.1
O=C(Cc1ccccc1)N/N=C/c1cc(Br)cc(Br)c1O | 26.8 | -14.3 | 29.0 | 112.1* | 14.7
COc1ccc(-c2sc3ccc(N4CCOCC4)cc3c2C#CC2(O)CCCCC2)cc1 | · | · | 105.8* | · | ·
